An excerpt weighted towards active compounds, which were near 2.1% of everything screened.
NFkB SMM: NF-kappa-B p105 (human) binding. hit rate 1.3% among 17,000. Small molecule microarray, anti-His fluorescence binding. calls only;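 active = spot fluorescence over background significantly raised, with a chance value under 7% in all four replicate spots of the compound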;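 also: probe protein is his-tagged human p50 processed subunit at 1 µg/ml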
c-Myc SMM: binds human c-Myc on microarray; calls only; small molecule microarray, His-c-Myc binding, anti-His fluorescence; hit rate 1.5% among 17,000; AID 624141;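 active = spot fluorescence over background with P-value below 7% in all four replicate spots, showing protein binding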
mut p53 SMM: mutant p53 (human) binding; small molecule microarray binding, anti-GST fluorescence; calls only; hit rate 0.4% among 17,000; AID 624136;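 active = compounds whose four printed spots each glow above background more than chance allows, each with a p-value under 7%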
STAT3 binder: binders of human STAT3 | P40763 | Small molecule microarray, His-STAT3 binding, anti-His fluorescence | calls only | hit rate 0.2% among 17,000;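 active = compounds whose four printed spots each show fluorescence over background unusually high for their array block, chance value under 7%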
Target sequence (P40763 whole entry, looked up): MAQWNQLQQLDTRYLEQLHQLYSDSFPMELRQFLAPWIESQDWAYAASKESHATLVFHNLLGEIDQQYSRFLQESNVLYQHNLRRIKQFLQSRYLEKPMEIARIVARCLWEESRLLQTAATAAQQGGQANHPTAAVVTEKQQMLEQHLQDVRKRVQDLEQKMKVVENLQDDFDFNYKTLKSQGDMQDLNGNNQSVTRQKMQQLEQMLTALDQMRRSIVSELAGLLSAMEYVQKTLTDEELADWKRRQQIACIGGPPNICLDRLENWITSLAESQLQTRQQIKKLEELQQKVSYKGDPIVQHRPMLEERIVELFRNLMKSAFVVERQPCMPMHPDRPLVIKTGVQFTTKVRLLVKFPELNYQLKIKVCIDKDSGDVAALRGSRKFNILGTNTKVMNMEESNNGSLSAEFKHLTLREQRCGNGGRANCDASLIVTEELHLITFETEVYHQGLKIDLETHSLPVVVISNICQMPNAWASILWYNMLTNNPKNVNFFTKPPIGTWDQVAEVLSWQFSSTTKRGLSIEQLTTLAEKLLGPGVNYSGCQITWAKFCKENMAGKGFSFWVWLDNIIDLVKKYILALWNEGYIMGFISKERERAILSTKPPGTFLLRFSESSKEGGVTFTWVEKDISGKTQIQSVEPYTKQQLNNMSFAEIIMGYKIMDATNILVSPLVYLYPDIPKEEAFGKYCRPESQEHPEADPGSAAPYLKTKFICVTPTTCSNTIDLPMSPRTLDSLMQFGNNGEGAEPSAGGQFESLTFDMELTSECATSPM
Calls only; – = inactive; + = active, no number.

SMILES | NFkB SMM | c-Myc SMM | mut p53 SMM | STAT3 binder
Cc1cc(C)c(S(=O)(=O)NCC(=O)O)c(C)c1 | – | + | – | –
COc1ccccc1OCC(=O)Nc1ccccc1C(=O)N1C(C)CCCC1C (stereo unspecified) | – | – | – | –
C[C@@H]1CN([C@@H](C)CO)C(=O)c2cc(NC(=O)c3ccncc3)ccc2O[C@@H](C)CCCCO[C@@H]1CN(C)C(=O)Nc1ccccc1 | – | – | – | –
Cc1ccc(OCC(=O)N(c2ccccn2)C2CCCCC2)c(C)c1 | – | – | – | –
CC(C)NC(=O)N(C)C[C@H]1OCCCC[C@@H](C)Oc2ccc(NC(=O)Nc3ccc(C(F)(F)F)cc3)cc2C(=O)N([C@@H](C)CO)C[C@H]1C | + | + | – | –
Cc1nn(CCCC(=O)O)c(C)c1[N+](=O)[O-] | – | + | – | –
Cc1cccnc1NC(=S)Nc1ccc(S(N)(=O)=O)cc1 | – | – | – | –
C[C@H]1CN([C@@H](C)CO)C(=O)Cc2cc(NS(=O)(=O)c3ccc(Cl)cc3)ccc2O[C@@H]1CN(C)CC1CCCCC1 | + | + | + | –
Cc1noc(C)c1S(=O)(=O)N(C)C[C@H]1OCCCC[C@H](C)Oc2ccc(NC(=O)NC(C)C)cc2C(=O)N([C@H](C)CO)C[C@@H]1C | – | – | – | –
CC(C)c1ccc(NC(=O)CSc2n[nH]c(-c3ccc(Cl)cc3)n2)cc1 | – | – | – | –
O=C(O)C1C2C=CC(C2)C1C(=O)Nc1cccc([N+](=O)[O-])c1 (stereo unspecified) | – | – | – | –
CC(=O)Nc1ccc(NC(=O)CSc2nnc3c4ccccc4n(C)c3n2)cc1 | – | – | – | –
COc1ccc(NC(=O)CSc2nc(C)c3c(n2)CCCC3)c([N+](=O)[O-])c1 | – | – | – | –
CC1CCC2(NC1)OC1CC3C4CC=C5CC(O[C@@H]6O[C@H](CO)[C@@H](O[C@@H]7O[C@@H](C)[C@H](O)[C@@H](O)[C@H]7O)[C@H](O)[C@H]6O)CCC5(C)C4CCC3(C)C1C2C (stereo partly specified) | + | – | – | –
C[C@@H]1CN([C@@H](C)CO)C(=O)c2cc(NC(=O)Nc3ccc4c(c3)OCO4)ccc2O[C@H]1CN(C)CC1CCCCC1 | + | – | – | –
CCOc1ccc(C)cc1S(=O)(=O)n1nnc2ccccc21 | + | + | – | –
CC1(C)CC[C@]2(C(=O)OC3OC(CO)C(OC4OC(CO)C(O)C(O)C4O)C(O)C3O)CC[C@]3(C)C(=CCC4[C@@]5(C)CC[C@H](OC6OC(C(=O)O)C(O)C(O)C6O)C(CO)(CO)C5CC[C@]43C)[C@@H]2C1 (stereo partly specified) | – | – | – | –
COc1ccc2cc1/C=C\NC(=O)C(Cc1ccccc1)NC(=O)C1C(CCN1C(=O)C(NC(=O)C(C)N(C)C)C(C)C)O2 (stereo unspecified) | – | – | – | –
CCOc1ccccc1C(=O)Oc1c(S(=O)(=O)c2ccc(C)cc2)c(C)nn1-c1ccccc1 | – | + | – | –
CC(C)(Sc1ccc(CCN(CCCCC2CCCCC2)C(=O)NC2CCCCC2)cc1)C(=O)O | + | – | – | –
Cc1nc2ccc(NC(=S)NCCCO)cc2nc1C | – | + | – | –
C[C@H]1CCCCO[C@H](CN(C)C(=O)CCC(F)(F)F)[C@@H](C)CN([C@@H](C)CO)C(=O)c2cc(NC(=O)CCC(F)(F)F)ccc2O1 | – | – | – | –
C[C@@H]1CCCCO[C@H](CN(C)C)[C@@H](C)CN([C@H](C)CO)C(=O)c2cc(NC(=O)Nc3ccc(C(F)(F)F)cc3)ccc2O1 | – | – | – | –
C[C@@H]1CCCCO[C@@H](CN(C)C(=O)Nc2cccc3ccccc23)[C@H](C)CN([C@H](C)CO)C(=O)c2cc(NC(=O)c3ccncc3)ccc2O1 | + | + | – | –
Cc1c(C(=O)N(C)C2CCCCC2)sc2nc3ccc(N)cc3n12 | – | + | – | –
SMILES | NFkB SMM | c-Myc SMM | mut p53 SMM | STAT3 binder
CCOC(=O)Cc1cc(=O)[nH]c(Nc2nc3ccccc3o2)n1 | – | – | + | –
CC(=O)OC1C(C)OC(OC2C(CO)OC(OC(=O)[C@]34CCC(C)(C)CC3C3=CCC5[C@@]6(C)CC[C@H](OC7OC(CO)C(OC8OC(CO)C(OC9OCC(O)C(O)C9O)C(O)C8O)C(O)C7O)[C@@](C)(CO)C6CC[C@@]5(C)[C@]3(C)CC4)C(OC3OC(C)C(O)C(O)C3O)C2O)C(O)C1O (stereo partly specified) | + | + | – | –
Cc1c(CC(=O)O)c(=O)oc2c(C)c(OCC(=O)O)ccc12 | – | – | – | –
CC(=O)c1ccc(OC(=O)C(Cc2ccccc2)N2C(=O)C3C4C=CC(C5CC45)C3C2=O)cc1 (stereo unspecified) | – | – | – | –
Cc1noc(C)c1S(=O)(=O)Nc1ccc2c(c1)C(=O)N([C@H](C)CO)C[C@H](C)[C@@H](CN(C)C(=O)NC(C)C)OCCCC[C@H](C)O2 | + | – | – | –
Cn1c(=O)oc2cc(S(=O)(=O)NCCC(=O)O)ccc21 | – | – | – | –
Cc1ccc(NC(=O)C(C)NS(=O)(=O)c2ccc(F)cc2)c(C)c1 (stereo unspecified) | – | – | – | –
C[C@@H]1CN([C@@H](C)CO)C(=O)c2cc(NC(=O)c3ccncc3)ccc2O[C@@H](C)CCCCO[C@H]1CN(C)C(=O)Nc1cccc2ccccc12 | + | + | – | –
CC1OC(OC2C(OC(=O)C34CCC(C)(C)CC3C3=CCC5C6(C)CCC(OC7OC(CO)C(OC8OC(C(=O)O)C(OC9OCC(O)C(O)C9O)C(O)C8O)C(O)C7O)C(C)(CO)C6CCC5(C)C3(C)CC4)OC(COC3OCC(O)C(O)C3O)C(O)C2O)C(O)C(O)C1O (stereo unspecified) | – | – | – | –
Cc1noc(C)c1S(=O)(=O)N(C)C[C@H]1OCCCC[C@@H](C)Oc2ccc(NC(=O)NC(C)C)cc2C(=O)N([C@@H](C)CO)C[C@H]1C | – | + | – | –
COCC1OC(OC(C)(C)C2CCC3(C)C=C(C4CCC5C4(C)CC(O)C4OC(C(C)(C)OC6OC(CO)C(O)C(O)C6NC(C)=O)CCC45C)CCC3O2)C(NC(C)=O)C(O)C1O (stereo unspecified) | + | + | – | –
CSc1cccc(NC(=O)CNS(=O)(=O)c2c(C)cc(C)cc2C)c1 | – | – | – | –
CN(CCC#N)S(=O)(=O)c1cccc2nsnc12 | – | – | – | –
C[C@H]1CCCCO[C@@H](CN(C)C(=O)Nc2ccccc2)[C@@H](C)CN([C@@H](C)CO)C(=O)c2cc(NC(=O)c3ccncc3)ccc2O1 | – | – | – | –
C[C@H](CO)N1C[C@H](C)[C@H](CN(C)Cc2ccncc2)OCCCC[C@H](C)Oc2ccc(NC(=O)Nc3ccccc3)cc2C1=O | – | – | + | +
CCCN(CCC)CC1CCCCN1CCNC(=O)N1c2ccccc2C(=O)Nc2cccnc21 (stereo unspecified) | – | – | + | –
COc1ccc(CO[C@H]2O[C@H](CO)[C@@H](O)[C@H](O)[C@H]2NC(C)=O)c2cc(C)oc12 | – | – | – | –
C[C@@H]1CN([C@@H](C)CO)C(=O)c2cc(NC(=O)c3ccncc3)ccc2O[C@@H](C)CCCCO[C@@H]1CN(C)C(=O)Nc1cccc2ccccc12 | – | – | + | +
CO[C@@H]1CC(OC2CCC3(C)C(CCC45CCC(C6=CC(=O)OC6)C(C)(CCC43)C5=O)C2)O[C@H](C)[C@@H]1O[C@@H]1O[C@H](CO[C@@H]2O[C@H](CO)[C@@H](O)[C@H](O)[C@H]2O)[C@@H](O)[C@H](O)[C@H]1O (stereo partly specified) | – | – | – | –
O=C(Nc1ccccc1)N[C@@H](Cc1ccccc1)Cn1cc(CN2C(=O)COC[C@H]2c2ccccc2)nn1 | – | – | – | –
C[C@@H]1O[C@@H](O[C@@H]2[C@@H](O)[C@H](O[C@@H]3[C@@H](O)[C@H](C)O[C@@H](O[C@H]4[C@H](O[C@H]5CC[C@@]6(C)C(CC[C@]7(C)C6CC=C6[C@@H]8CC(C)(C)CC[C@]8(C(=O)O)CC[C@]67C)[C@]5(C)CO)OC[C@H](O)[C@@H]4O)[C@@H]3O)O[C@H](CO)[C@H]2O[C@@H]2O[C@H](CO)[C@@H](O[C@@H]3OC[C@@H](O)[C@H](O)[C@H]3O)[C@H](O)[C@H]2O)[C@H](O)[C@H](O)[C@H]1O (stereo partly specified) | + | – | – | –
CC(C)NC(=O)N(C)C[C@H]1OCCCC[C@H](C)Oc2ccc(NC(=O)c3ccncc3)cc2C(=O)N([C@@H](C)CO)C[C@H]1C | – | – | – | –

Bioassay records: PubChem, Broad Institute
